Results from PubChem BioAssay (NCATS).
Inconclusive results are not listed. Active and inactive are the calls of the source. Calls come from the whole dose curve; as a rule, active = well fitted inhibition curve with a large enough effect; inconclusive = small, poorly fitted or top-dose-only effect; inactive = flat fitted curve, though single readings scatter.

Tests used:
Experiment in all cases: qHTS profiling for inhibitors of Plasmodium falciparum proliferation (AID 504749); note: nearly all actives have a fitted effect of over 60% in size
Details in all cases: P. falciparum in erythrocytes, SYBR Green DNA, 72 h; series mostly up to 28.7 µM
CP191 = test system: CP191
Summary of the method: (§1)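 Three-day growth assay of blood-stage parasites in erythrocytes (0.3% parasitemia, 2.5% hematocrit) at 37 C, 5% CO2, quantified by SYBR Green DNA staining after overnight detergent lysis.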

CP192 = test system: CP192
Summary of the method: as §1

CP194 = test system: CP194
Summary of the method: as §1

CP201 = test system: CP201
Summary of the method: as §1

CP203 = test system: CP203
Summary of the method: as §1

CP211 = test system: CP211
Summary of the method: as §1

CP215 = test system: CP215
Summary of the method: as §1

CP217 = test system: CP217
Summary of the method: as §1

CP237 = test system: CP237
Summary of the method: as §1

CP238 = test system: CP238
Summary of the method: as §1

CP247 = test system: CP247
Summary of the method: as §1

CP250 = test system: CP250
Summary of the method: as §1

CP252 = test system: CP252
Summary of the method: as §1

CP256 = test system: CP256
Summary of the method: as §1

CP260 = test system: CP260
Summary of the method: as §1

CP262 = test system: CP262
Summary of the method: as §1

CP265 = test system: CP265
Summary of the method: as §1

CP266 = test system: CP266
Summary of the method: as §1

CP268 = test system: CP268
Summary of the method: as §1

CP269 = test system: CP269
Summary of the method: as §1

Measured: Potency
Potency is the fitted concentration of half-maximal effect.

CCCCCCCCCCCCSCCOCCO
inactive: all assays above

NC(=O)n1c(O)c(C(=O)c2cccs2)c2cc(Cl)ccc21
inactive: all assays above

O=C(O)CCC(=O)Nc1ccc(S(=O)(=O)Nc2nccs2)cc1
inactive: all assays above

CCCCC(CC)COC(=O)/C=C/c1ccc(OC)cc1 (centres undefined)
inactive: all assays above

Nc1ccc(S(=O)(=O)NCc2ccccc2)cc1
inactive: all assays above

CC(C)Cc1ccc(CC(=O)O)cc1
inactive: all assays above

COP(=O)(OC)OC(c1ccc(Cl)cc1)P(=O)(OC)OC (centres undefined)
inactive: all assays above

C#C[C@]1(O)CC[C@H]2[C@@H]3CCC4=Cc5oncc5C[C@]4(C)[C@H]3CC[C@@]21C
inactive: all assays above

NS(=O)(=O)c1ccc(Cl)c(S(N)(=O)=O)c1
inactive: all assays above

COc1cc(C(=O)NCc2ccc(OCCN(C)C)cc2)cc(OC)c1OC
inactive: all assays above

OCc1ccccn1
inactive: all assays above

Cc1c[nH]c2ccccc12
inactive: all assays above

COc1ccc(-c2cc(C(F)F)nn2-c2ccc(S(N)(=O)=O)cc2)cc1F
inactive: all assays above

C=CCN1CCc2nc(N)sc2CC1
inactive: all assays above

OC[C@H]1O[C@@H]2O[C@H]3[C@H](O)[C@@H](O)[C@@H](O[C@H]4[C@H](O)[C@@H](O)[C@@H](O[C@H]5[C@H](O)[C@@H](O)[C@@H](O[C@H]6[C@H](O)[C@@H](O)[C@@H](O[C@H]7[C@H](O)[C@@H](O)[C@@H](O[C@H]8[C@H](O)[C@@H](O)[C@@H](O[C@H]1[C@H](O)[C@H]2O)O[C@@H]8CO)O[C@@H]7CO)O[C@@H]6CO)O[C@@H]5CO)O[C@@H]4CO)O[C@@H]3CO
inactive: all assays above

Nc1ccc(C(=O)NCC(=O)O)cc1
inactive: all assays above

CCOC(=O)c1ccc(N)cc1
inactive: all assays above

CCCCCCCCCCCCCC[N+](C)(C)Cc1ccccc1
active: CP191 2.51 µM | CP192 6.75 µM | CP194 6.75 µM | CP201 7.57 µM | CP203 6.01 µM | CP211 4.26 µM | CP215 5.36 µM | CP217 5.62 µM | CP237 5.62 µM | CP238 7.08 µM | CP247 5.62 µM | CP250 11.2 µM | CP252 7.94 µM | CP256 7.94 µM | CP260 5.01 µM | CP262 4.26 µM | CP265 8.91 µM | CP266 10.7 µM | CP268 6.75 µM | CP269 4.78 µM

C/C=C/C=N/NC(=O)c1ccncc1
inactive: all assays above

O=C(O)C(Cc1cc(I)c(O)c(I)c1)c1ccccc1 (centres undefined)
inactive: all assays above

O=C(O)Cc1csc(-c2ccc(Cl)cc2)n1
inactive: all assays above

CCCCCCCCCCCCCCCCO
inactive: all assays above

O=C(Nc1ncc([N+](=O)[O-])s1)c1cccs1
not listed: CP266
inactive: all other assays above

CCCCNc1ccc(C(=O)OCCOCCOCCOCCOCCOCCOCCOCCOCCOC)cc1
inactive: all assays above

OC1C(O)C(O)C(O)C(O)C1O (centres undefined)
inactive: all assays above

CCN1/C(=C/C=C/c2sc3ccccc3[n+]2CC)Sc2ccccc21
active: CP191 0.1 µM | CP192 0.379 µM | CP194 0.478 µM | CP201 0.849 µM | CP203 0.675 µM | CP211 0.379 µM | CP215 0.675 µM | CP217 0.178 µM | CP237 0.158 µM | CP238 0.126 µM | CP247 0.251 µM | CP250 0.178 µM | CP252 0.141 µM | CP256 0.1 µM | CP260 0.158 µM | CP262 0.19 µM | CP265 0.224 µM | CP266 0.675 µM | CP268 0.536 µM | CP269 0.379 µM

c1ccc(CC2=NCCN2)cc1
inactive: all assays above

CCOc1ccccc1OCCN[C@H](C)Cc1ccc(OC)c(S(N)(=O)=O)c1
inactive: all assays above
